Data as given in paper PMC4336329 (PLoS ONE, 2015).
Hit rate of the full screen: of about 310,000 compounds, about 14,000 (4.5%) showed an effect of 50% or more. Effects have a minus sign here. For the sample, strong results were picked, then their nearest neighbours and some compounds at random.

Target: human ether-à-go-go-related gene (hERG) potassium channel (human, UniProt Q12809)
Assay: primary screen, population patch clamp on CHO cells stably expressing hERG; higher = less effect of the substance
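Also: peak tail current of the secondary pulse compared with the same well before compound.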

human ether-à-go-go-related gene (hERG) potassium channel, sequence (Q12809 whole entry, looked up): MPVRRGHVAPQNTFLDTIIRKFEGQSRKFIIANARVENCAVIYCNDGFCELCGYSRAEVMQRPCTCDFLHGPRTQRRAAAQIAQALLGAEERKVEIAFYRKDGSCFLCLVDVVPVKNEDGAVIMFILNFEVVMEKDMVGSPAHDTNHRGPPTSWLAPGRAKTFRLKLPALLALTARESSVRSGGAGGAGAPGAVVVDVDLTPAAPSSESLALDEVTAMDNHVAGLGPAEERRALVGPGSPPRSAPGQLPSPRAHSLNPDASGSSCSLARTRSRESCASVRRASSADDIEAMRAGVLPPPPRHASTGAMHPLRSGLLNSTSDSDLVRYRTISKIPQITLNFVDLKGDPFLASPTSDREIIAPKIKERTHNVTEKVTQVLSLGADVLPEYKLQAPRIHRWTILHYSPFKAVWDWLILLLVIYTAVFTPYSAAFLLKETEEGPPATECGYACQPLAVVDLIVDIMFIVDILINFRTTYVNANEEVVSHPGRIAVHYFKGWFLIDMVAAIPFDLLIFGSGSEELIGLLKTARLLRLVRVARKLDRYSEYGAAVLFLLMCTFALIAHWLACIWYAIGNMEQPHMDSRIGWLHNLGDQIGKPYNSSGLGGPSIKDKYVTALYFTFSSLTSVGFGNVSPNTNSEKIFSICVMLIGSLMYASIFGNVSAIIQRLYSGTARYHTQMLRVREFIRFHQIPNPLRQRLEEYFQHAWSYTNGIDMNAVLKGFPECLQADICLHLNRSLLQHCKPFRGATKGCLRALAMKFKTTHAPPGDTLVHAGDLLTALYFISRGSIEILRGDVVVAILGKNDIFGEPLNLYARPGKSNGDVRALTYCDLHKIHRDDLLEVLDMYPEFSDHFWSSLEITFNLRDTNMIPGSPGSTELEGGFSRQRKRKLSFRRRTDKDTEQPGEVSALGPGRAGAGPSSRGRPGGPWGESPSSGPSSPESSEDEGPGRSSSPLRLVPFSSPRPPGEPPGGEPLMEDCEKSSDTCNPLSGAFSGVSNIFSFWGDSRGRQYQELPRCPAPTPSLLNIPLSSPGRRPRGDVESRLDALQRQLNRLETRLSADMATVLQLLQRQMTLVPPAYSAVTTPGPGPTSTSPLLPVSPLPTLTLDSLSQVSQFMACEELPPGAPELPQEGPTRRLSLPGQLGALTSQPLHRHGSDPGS

Row | Structure (SMILES) | hERG current change (%, negative = inhibition) at 10uM
1 | CCn1c(SC(C)C(=O)NCC2CCCO2)nc2scc(-c3ccccc3)c2c1=O (centres unmarked) | -28.7%
2 | O=C(c1ccc(N2CCCCC2)c([N+](=O)[O-])c1)N1CCN(c2ccccn2)CC1 | -66.8%
3 | Cc1ccc(-c2nc3cnccn3c2Nc2ccc3c(c2)OCO3)o1 | -52.7%
4 | Cc1ccc(C(=O)N/C(=C/c2ccccc2)C(=O)NC(Cc2ccccc2)C(=O)O)cc1 (centres unmarked) | 8.07%
5 | COc1ccc(C2(c3ccc(OC)cc3)NC(=O)N(CC(=O)Nc3ccc(OC(F)F)cc3)C2=O)cc1 | -19.2%
6 | CC/C(=C\c1oc2cc3ccccc3cc2[n+]1CC)Nc1ccccc1.[I-] | -78.1%
7 | CCC1CCCCN1CC(=O)c1c(C)[nH]c2ccccc12 (centres unmarked) | -27.4%
8 | COc1ccc(-n2cc(-c3ccccc3)[n+]3c2CCCCC3)cc1.[Br-] | -19.3%
9 | CCOc1cc2[nH]c(=S)n(CCC(=O)NCc3ccco3)c(=O)c2cc1OCC | 23.6%
10 | COC(CN1CCc2c(C)nc3c(C#N)cnn3c21)OC | 5.84%
11 | CC(NCc1ccc(S(N)(=O)=O)cc1)C(=O)Nc1ccc([N+](=O)[O-])cc1Cl (centres unmarked) | -50.5%
12 | O=C(c1ccc2c(=O)n(Cc3ccccc3Cl)c(=S)[nH]c2c1)N1CCCC1 | 4.9%
13 | COc1ccc(C2CC(=O)N(CCC[NH+](C)CCc3ccc(OC)c(OC)c3)C2)cc1.O=C([O-])C(=O)[O-] (centres unmarked) | -74.7%
14 | Cc1ccc(C)c(Cn2c(CN(C)Cc3ccccc3)nc3c2c(=O)n(C)c(=O)n3C)c1 | -51.3%
15 | CCOc1ccc(CN2CCN(Cc3ccon3)CC2CCO)cc1 (centres unmarked) | -62.8%
16 | Cc1ccc(S(=O)(=O)N(C)Cc2nc(-c3ccc(Br)cc3)no2)cc1 | 4.12%
17 | CC(c1ccccc1)N1CC(C(=O)N2CCN(c3ccccc3)CC2)CC1=O (centres unmarked) | -27.2%
18 | Cn1c(O)c(C=Nc2ccccc2Sc2ccccc2)c(=O)n(C)c1=O | 16.4%
19 | CC(CC(=O)N(CCC1=CCCCC1)c1c(N)n(Cc2ccccc2)c(=O)[nH]c1=O)c1ccccc1 (centres unmarked) | 17.1%

Row | Structure (SMILES) | hERG current change (%, negative = inhibition) at 10uM
20 | COCCN(CCOC)C(=O)C1CCN(c2ccc(S(=O)(=O)N3CCOCC3)cc2[N+](=O)[O-])CC1 | -35.5%
21 | O=S(=O)(c1cccc(F)c1)N1CCN(C(=S)NCc2ccccc2)CC1 | -0.89%
22 | CC1Cc2ccccc2N1C(=O)CSc1nc2c(c(=O)n(C)c(=O)n2C)n1Cc1ccccc1 (centres unmarked) | -33.7%
23 | C/C(=N\NC(=O)C(C)Sc1ccccc1)c1ccc([N+](=O)[O-])cc1 (centres unmarked) | -3.27%
24 | CCC(=O)NCCn1c(C)cc2ccccc21 | -0.267%
25 | CC(C)=CCOc1c2occc2cc2ccc(=O)oc12 | -17.9%
26 | CC1=NN(C(=O)c2ccc(Cl)cc2)C(O)(c2ccccc2)C1 (centres unmarked) | 22%
27 | CC(=O)Nc1ccc(NC(=O)C(C)Sc2nnc(C3CC3)n2-c2ccccc2)cc1 (centres unmarked) | 8.37%
28 | O=C(Nc1ccccn1)C1(c2cccs2)CCOCC1 | 8.48%
29 | Cc1c(C(=O)O)oc2c1C(O)CCC2 (centres unmarked) | 0.768%
30 | CC(C)Sc1nc(N)c2c3c(sc2n1)CN(C)CC3 | -34%
31 | Cc1ccc(S(=O)(=O)N2CCCCCC2)cc1C(=O)NCc1ccccn1 | -14.8%
32 | CCCNC(=O)c1ccc2c(c1)S(=O)(=O)c1ccccc1C2=O | -10.9%
33 | Cc1cc(NCc2ccccc2)nc2ccccc12 | -50.9%
34 | Cn1c(=O)c2c(nc(CN3CCN(C(=O)c4ccco4)CC3)n2Cc2cccc(Cl)c2)n(C)c1=O | -60.1%
35 | CCOC(=O)N1CCN(S(=O)(=O)N2CCCC(C(=O)NCCCN3CCCCC3)C2)CC1 (centres unmarked) | 10%
36 | O=C(CNc1ccc2ccccc2c1)N/N=C/c1ccc(OC(=O)/C=C/c2ccco2)cc1 | 22.7%
37 | CC1CCN(C(=S)c2ccc(O)cc2)CC1 | -14.1%
38 | O=C(CN1CCN(c2ccccc2F)CC1)NCc1ccccc1 | -0.288%

Row | Structure (SMILES) | hERG current change (%, negative = inhibition) at 10uM
39 | N#Cc1nc(COc2ccc(Br)cc2)oc1NCCN1CCOCC1 | -56.6%
40 | COC(=O)C1CCN(Cc2nnc(-c3ccccc3)o2)CC1 | 16.1%
41 | COc1ccccc1Nc1nc(N)nc(CN2CCc3ccccc3C2)n1 | -44.8%
42 | COC(=O)c1cc(C)nc2c1C(=O)C(=O)C=C2N1CCOCC1 | -2.1%
43 | N#CC[C@H](Cc1ccccc1)N1CCN(CCc2ccccc2)CCC1=O | 16.5%
44 | COc1ccc(OC)c(CNC(=O)C2CCN(S(=O)(=O)N3CCC(C)CC3)CC2)c1 | -31.8%
45 | CCN(CC)S(=O)(=O)c1ccc2c(c1)N(CC(=O)N1CCCC1)C(=O)CO2 | -5.64%
46 | CCOc1ccc(-c2cn[nH]c2N)cc1 | -5.03%
47 | CC1CCCN(C(=O)CSc2nnc(-c3cccnc3)n2C2CCCCC2)C1 (centres unmarked) | -13.4%
48 | CCCN1C(=O)/C(=c2\s/c(=C3\C=Cc4ccccc4N3CC)c(=O)n2-c2ccccc2)SC1=S | 8.95%
49 | O=C(Nc1ccc(Oc2ccc(NC(=O)c3ccco3)c(NC(=O)c3ccco3)c2)cc1)c1ccco1 | -13.5%
50 | CCOC(=O)N1CCC(Nc2ccc3nnc(-c4ccccc4)n3n2)CC1 | -82%
51 | O=C(c1ccco1)N1CCN(C(=S)Nc2ccc(F)cc2)CC1 | -2.5%
52 | O=C(OCC1CC(c2ccccc2)=NO1)c1ccc(Cl)cc1 (centres unmarked) | 18.6%
53 | NC(=O)c1cc(-c2csc(-c3cccnc3)n2)ccc1O | 5.27%
54 | COc1ccc(NC(=S)N(Cc2ccc(Cl)cc2)Cc2ccc(C(=O)O)cc2)cc1Cl | -3.51%
55 | COc1ccc(CNC(=O)CN(Cc2ccccc2Cl)C(=O)c2csnn2)cc1 | -34.8%
56 | NC(=O)c1cc(S(=O)(=O)N2CCCC2)ccc1OCCOc1ccccc1 | 2.15%
